Laboratory results reported in PubChem BioAssay.
The source made the active and inactive calls. Cut-off read from the data, not from the text of the source: active = nuclear beta-catenin stimulation mostly above about 4.2% (no sharp cut-off); inactive = mostly below about 10%.

Experiment: Wnt pathway potentiators raising nuclear beta-catenin – imaging, WNT3A-conditioned medium, mouse C2C12, NPC library, primary screen (AID 1117326); note: reference of the scale not given here
Settings: at 10 µM, stronger effect = higher value
In the case of Cc1cc2c(OCC(CNC(C)(C)C)OC(=O)c3ccccc3)cccc2[nH]1 (stereo not given), the nuclear beta-catenin stimulation was -0.6% (inactive).
With CC(CNC1CCCCC1)OC(=O)c1ccccc1 (stereo not given) the nuclear beta-catenin stimulation was 0.9% (inactive).
In the case of C[C@]12CC[C@H]3[C@@H](CCC4=CC(=O)CC[C@@]43C)[C@@H]1CC[C@@H]2C(=O)CO, the nuclear beta-catenin stimulation was 3.8% (inactive).
With CCc1cccc(CC)c1NC(=O)CN(CC(=O)O)CC(=O)O the nuclear beta-catenin stimulation was -0.2% (inactive).
With CCC(=O)c1ccc(O)cc1 the nuclear beta-catenin stimulation was 2.6% (inactive).
In the case of FCOC(C(F)(F)F)C(F)(F)F, the nuclear beta-catenin stimulation was -1.9% (inactive).
In the case of COc1ccccc1Oc1c(NS(=O)(=O)c2ccc(C(C)(C)C)cc2)nc(-c2ncccn2)nc1OCCO, the nuclear beta-catenin stimulation was -2.1% (inactive).
With CCC(C)(CN(C)C)OC(=O)c1ccccc1 (stereo not given) the nuclear beta-catenin stimulation was -2.1% (inactive).
For OC[C@@H](O)[C@@H](O[C@@H]1O[C@H](CO)[C@H](O)[C@H](O)[C@H]1O)[C@H](O)[C@@H](O)CO, the nuclear beta-catenin stimulation was 2% (inactive).
With CC1(C)CC1C(=O)NC(=CCCCCSCC(N)C(=O)O)C(=O)O (stereo not given) the nuclear beta-catenin stimulation was -2.2% (inactive).
For C/C(=C(\CCOP(=O)(O)O)SC(=O)c1ccccc1)N(C=O)Cc1cnc(C)nc1N, the nuclear beta-catenin stimulation was -2.6% (inactive).
For CC[N+](C)(CC)CCOC(=O)C1c2ccccc2Oc2ccccc21, the nuclear beta-catenin stimulation was -0.9% (inactive).
With CN1CCN(CCCN2c3ccccc3Sc3ccc(S(=O)(=O)N(C)C)cc32)CC1 the nuclear beta-catenin stimulation was 33.2% (inactive).
With O=C(O)CCc1nc2ccccc2[nH]1 the nuclear beta-catenin stimulation was 2.8% (inactive).
In the case of OC(CCCN1CCCCC1)(c1ccccc1)c1ccccc1, the nuclear beta-catenin stimulation was -0.9% (inactive).
With NS(=O)(=O)c1cc(C(=O)O)cc(N2CCCC2)c1Oc1ccccc1 the nuclear beta-catenin stimulation was 0.5% (inactive).
In the case of CN(CCCCCCCCCCN(C)C(=O)Oc1cccc([N+](C)(C)C)c1)C(=O)Oc1cccc([N+](C)(C)C)c1, the nuclear beta-catenin stimulation was -0.9% (inactive).
With CC(C(=O)O)c1ccc(C(=O)c2ccccc2)s1 (stereo not given) the nuclear beta-catenin stimulation was 0.5% (inactive).
With CN1CCCN(C(c2ccccc2)c2ccc(Cl)cc2)CC1 (stereo not given) the nuclear beta-catenin stimulation was 3.7% (inactive).
With O=C1CC[C@@H](C(=O)O)N1 the nuclear beta-catenin stimulation was 2.4% (inactive).
For CCOC(=O)Nc1ccc2c(c1)N(C(=O)CCN1CCOCC1)c1ccccc1S2, the nuclear beta-catenin stimulation was -0.6% (inactive).
With COc1ccc(-c2cc(=S)ss2)cc1 the nuclear beta-catenin stimulation was -1.5% (inactive).
For CN1CCN(C2=Nc3ccccc3Sc3ccc(Cl)cc32)CC1, the nuclear beta-catenin stimulation was -0.4% (inactive).
With CCCNC(C)C(=O)Nc1c(C)csc1C(=O)OC (stereo not given) the nuclear beta-catenin stimulation was -0.2% (inactive).
For O=C(O)Cc1sc(-c2ccccc2)nc1-c1ccc(Cl)cc1, the nuclear beta-catenin stimulation was -0.8% (inactive).
In the case of NS(=O)(=O)c1cc2c(cc1Cl)NC(CC1CCCC1)NS2(=O)=O (stereo not given), the nuclear beta-catenin stimulation was -0.9% (inactive).
With O=C(O)c1ccc[n+]([O-])c1 the nuclear beta-catenin stimulation was -0.8% (inactive).
With CN(C)CCn1nnnc1SCC1=C(C(=O)O)N2C(=O)[C@@H](NC(=O)Cc3csc(N)n3)[C@H]2SC1 the nuclear beta-catenin stimulation was -1.2% (inactive).
With CC(C)(C)C(=O)OCOC(=O)[C@@H]1N2C(=O)[C@@H](NC(=O)[C@H](N)c3ccccc3)[C@H]2SC1(C)C the nuclear beta-catenin stimulation was -2.4% (inactive).
In the case of COCC(=O)Nc1c(I)c(C(=O)NCC(O)CO)c(I)c(C(=O)N(C)CC(O)CO)c1I (stereo not given), the nuclear beta-catenin stimulation was 3% (inactive).
With C1CCN2C[C@@H]3C[C@@H](CN4CCCC[C@@H]34)[C@H]2C1 the nuclear beta-catenin stimulation was -0.4% (inactive).
For Cc1c(-c2ccccc2)oc2c(C(=O)OCCN3CCCCC3)cccc2c1=O, the nuclear beta-catenin stimulation was -2.4% (inactive).
In the case of CCCCN1C[C@H](O)[C@@H](O)[C@H](O)[C@H]1CO, the nuclear beta-catenin stimulation was 2.8% (inactive).
In the case of NC(=O)OCC(O)COc1ccc(Cl)cc1 (stereo not given), the nuclear beta-catenin stimulation was -1.4% (inactive).
For CCCCc1cc2ccccc2c(OCCN(C)C)n1, the nuclear beta-catenin stimulation was 0.2% (inactive).
With O=C1[O][Bi][O]c2ccccc21 the nuclear beta-catenin stimulation was 0.6% (inactive).
With C[N+]1(C)CCC(=C(c2ccccc2)c2ccccc2)CC1 the nuclear beta-catenin stimulation was 1.1% (inactive).
For CC(C)NC[C@@H](O)COc1ccc(CC(N)=O)cc1, the nuclear beta-catenin stimulation was 0.1% (inactive).
In the case of OCc1ccccn1, the nuclear beta-catenin stimulation was -1% (inactive).
For CN1CCCC(CC2c3ccccc3Sc3ccccc32)C1 (stereo not given), the nuclear beta-catenin stimulation was 0.2% (inactive).

Same assay, conditions: stimulation, at 2 µM, stronger effect = higher value
With Cc1cc2c(OCC(CNC(C)(C)C)OC(=O)c3ccccc3)cccc2[nH]1 (stereo not given) the nuclear beta-catenin stimulation was -2.3%.
CC(CNC1CCCCC1)OC(=O)c1ccccc1 (stereo not given) gave a nuclear beta-catenin stimulation of 2.3%.
C[C@]12CC[C@H]3[C@@H](CCC4=CC(=O)CC[C@@]43C)[C@@H]1CC[C@@H]2C(=O)CO gave a nuclear beta-catenin stimulation of 5.6%.
In the case of CCc1cccc(CC)c1NC(=O)CN(CC(=O)O)CC(=O)O, the nuclear beta-catenin stimulation was 0.2%.
CCC(=O)c1ccc(O)cc1 gave a nuclear beta-catenin stimulation of -0.5%.
Work on FCOC(C(F)(F)F)C(F)(F)F yielded a nuclear beta-catenin stimulation of -0.4%.
With COc1ccccc1Oc1c(NS(=O)(=O)c2ccc(C(C)(C)C)cc2)nc(-c2ncccn2)nc1OCCO the nuclear beta-catenin stimulation was 0.8%.
CCC(C)(CN(C)C)OC(=O)c1ccccc1 (stereo not given) showed a nuclear beta-catenin stimulation of -1.6%.
In the case of OC[C@@H](O)[C@@H](O[C@@H]1O[C@H](CO)[C@H](O)[C@H](O)[C@H]1O)[C@H](O)[C@@H](O)CO, the nuclear beta-catenin stimulation was 0.9%.
For CC1(C)CC1C(=O)NC(=CCCCCSCC(N)C(=O)O)C(=O)O (stereo not given), the nuclear beta-catenin stimulation was -0.6%.
Compound C/C(=C(\CCOP(=O)(O)O)SC(=O)c1ccccc1)N(C=O)Cc1cnc(C)nc1N has a nuclear beta-catenin stimulation of -0.9%.
In the case of CC[N+](C)(CC)CCOC(=O)C1c2ccccc2Oc2ccccc21, the nuclear beta-catenin stimulation was 0.8%.
Compound CN1CCN(CCCN2c3ccccc3Sc3ccc(S(=O)(=O)N(C)C)cc32)CC1 has a nuclear beta-catenin stimulation of 0.3%.
Work on O=C(O)CCc1nc2ccccc2[nH]1 yielded a nuclear beta-catenin stimulation of 2.5%.
For OC(CCCN1CCCCC1)(c1ccccc1)c1ccccc1, the nuclear beta-catenin stimulation was -0.2%.
For NS(=O)(=O)c1cc(C(=O)O)cc(N2CCCC2)c1Oc1ccccc1, the nuclear beta-catenin stimulation was -0.6%.
For CN(CCCCCCCCCCN(C)C(=O)Oc1cccc([N+](C)(C)C)c1)C(=O)Oc1cccc([N+](C)(C)C)c1, the nuclear beta-catenin stimulation was -0.7%.
Work on CC(C(=O)O)c1ccc(C(=O)c2ccccc2)s1 (stereo not given) yielded a nuclear beta-catenin stimulation of 0.1%.
CN1CCCN(C(c2ccccc2)c2ccc(Cl)cc2)CC1 (stereo not given) showed a nuclear beta-catenin stimulation of 1.3%.
With O=C1CC[C@@H](C(=O)O)N1 the nuclear beta-catenin stimulation was 0.7%.
Work on CCOC(=O)Nc1ccc2c(c1)N(C(=O)CCN1CCOCC1)c1ccccc1S2 yielded a nuclear beta-catenin stimulation of 1.1%.
With COc1ccc(-c2cc(=S)ss2)cc1 the nuclear beta-catenin stimulation was -0.3%.
Compound CN1CCN(C2=Nc3ccccc3Sc3ccc(Cl)cc32)CC1 has a nuclear beta-catenin stimulation of -0.2%.
Work on CCCNC(C)C(=O)Nc1c(C)csc1C(=O)OC (stereo not given) yielded a nuclear beta-catenin stimulation of 2%.
O=C(O)Cc1sc(-c2ccccc2)nc1-c1ccc(Cl)cc1 showed a nuclear beta-catenin stimulation of -0.1%.
Work on NS(=O)(=O)c1cc2c(cc1Cl)NC(CC1CCCC1)NS2(=O)=O (stereo not given) yielded a nuclear beta-catenin stimulation of -1.5%.
For O=C(O)c1ccc[n+]([O-])c1, the nuclear beta-catenin stimulation was 2%.
CN(C)CCn1nnnc1SCC1=C(C(=O)O)N2C(=O)[C@@H](NC(=O)Cc3csc(N)n3)[C@H]2SC1 showed a nuclear beta-catenin stimulation of 1.1%.
CC(C)(C)C(=O)OCOC(=O)[C@@H]1N2C(=O)[C@@H](NC(=O)[C@H](N)c3ccccc3)[C@H]2SC1(C)C gave a nuclear beta-catenin stimulation of -1.3%.
Compound COCC(=O)Nc1c(I)c(C(=O)NCC(O)CO)c(I)c(C(=O)N(C)CC(O)CO)c1I (stereo not given) has a nuclear beta-catenin stimulation of 2.8%.
In the case of C1CCN2C[C@@H]3C[C@@H](CN4CCCC[C@@H]34)[C@H]2C1, the nuclear beta-catenin stimulation was -0.5%.
For Cc1c(-c2ccccc2)oc2c(C(=O)OCCN3CCCCC3)cccc2c1=O, the nuclear beta-catenin stimulation was -1%.
Work on CCCCN1C[C@H](O)[C@@H](O)[C@H](O)[C@H]1CO yielded a nuclear beta-catenin stimulation of 0.2%.
In the case of NC(=O)OCC(O)COc1ccc(Cl)cc1 (stereo not given), the nuclear beta-catenin stimulation was -0.6%.
CCCCc1cc2ccccc2c(OCCN(C)C)n1 showed a nuclear beta-catenin stimulation of -0.1%.
In the case of O=C1[O][Bi][O]c2ccccc21, the nuclear beta-catenin stimulation was 0.8%.
For C[N+]1(C)CCC(=C(c2ccccc2)c2ccccc2)CC1, the nuclear beta-catenin stimulation was -1.3%.
For CC(C)NC[C@@H](O)COc1ccc(CC(N)=O)cc1, the nuclear beta-catenin stimulation was 1.2%.
For OCc1ccccn1, the nuclear beta-catenin stimulation was 0.3%.
CN1CCCC(CC2c3ccccc3Sc3ccccc32)C1 (stereo not given) showed a nuclear beta-catenin stimulation of 1.3%.
